From PubChem BioAssay (Tox21) come the findings set out here.

Where “and” joins values, the source holds several entries; their conditions need not be identical. Equal entries are not always repeated. Results filed as inconclusive are left out. Some structures have more than one record in an assay (separate samples or runs), and their calls can disagree. Calls of active or inactive are those of the source. Unless noted, calls follow the shape of the dose curve; as a rule, active = well fitted curve in the direction sought with a large enough effect in the repeat runs; inconclusive = weak or mixed curves; inactive = no such curve, though single readings can be large; an effect the other way counts as inactive or inconclusive.

Assay [1] can be described thus: qHTS assay to identify small molecule antagonists of the glucocorticoid receptor (GR) signaling pathway - cell viability counter screen (AID 720693). Also: nearly all actives have a fitted effect of over 55% in size. A general note: Quantitative high-throughput screening tests each substance at several concentrations.
A short description of assay [2]: qHTS assay for identifying genotoxic compounds that show differential cytotoxicity against isogenic chicken DT40 cell lines with known DNA damage response pathways - wild type cell line (AID 743012). Also: nearly all actives have a fitted effect of over 60% in size. Also: potency is read from the fitted curve at half-maximal effect. An outline of the steps:
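Quantitative HTS on parental DT40 cells: 40 h compound treatment at 37 C/5% CO2, with viability then determined by CellTiter-Glo luminescence. Values serve as the DNA repair-proficient reference for differential cytotoxicity.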

Assay [3] in a line: qHTS assay for identifying genotoxic compounds that show differential cytotoxicity against isogenic chicken DT40 cell lines with known DNA damage response pathways - Rev3 mutant cell line (AID 743014). Also: nearly all actives have a fitted effect of over 55% in size. Also: potency is read from the fitted curve at half-maximal effect.
Assay [4] is described as follows: qHTS assay for identifying genotoxic compounds that show differential cytotoxicity against isogenic chicken DT40 cell lines with known DNA damage response pathways - Rad54/Ku70 mutant cell line (AID 743015). Also: nearly all actives have a fitted effect of over 60% in size. Also: potency is read from the fitted curve at half-maximal effect.
A short description of assay [5]: qHTS assay to identify small molecule antagonists of the androgen receptor (AR) signaling pathway - cell viability counter screen (AID 743033; also: nearly all actives have a fitted effect of over 45% in size).
Assay [6] can be described thus: qHTS assay to identify small molecule antagonists of the androgen receptor (AR) signaling pathway using the MDA cell line - cell viability counter screen (AID 743041; also: nearly all actives have a fitted effect of over 45% in size). Put shortly: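 Cells were plated at 3,000 per well and left 5 h. Compounds in DMSO were then pinned in, followed by R1881. After 16 h at 37C, CellTiter-Fluor fluorescence gave viability.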
The target of assay [7] is Androgen receptor (Homo sapiens) (UniProt P10275). Nature of the assay: qHTS assay to identify small molecule antagonists of the androgen receptor (AR) signaling pathway (AID 743035; active = well fitted inhibition curve with a large enough effect in the signal ratio in the repeat runs, not every such curve was filed as active; the % refers to the signal ratio). Put shortly:
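Cell line: GeneBLAzer AR-UAS-bla GripTite (HEK293). Stimulus: R1881 added after compound. Exposure: 16 h, 37C, 5% CO2. Readout: LiveBLAzer B/G FRET fluorescence after 2 h at room temperature.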

Assay [8] has the same target. As to the kind of experiment: qHTS assay to identify small molecule agonists of the androgen receptor (AR) signaling pathway (AID 743036; active = well fitted activation curve with a large enough effect in the signal ratio in the repeat runs, with a control signal flat, not every such curve was filed as active; the % refers to the signal ratio). Put shortly:
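AR-UAS-bla HEK293 cells, plated 4 h before dosing, were treated with compound for 16 h at 37C. beta-Lactamase reporter read after 2 h with LiveBLAzer B/G FRET substrate at room temperature.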

Assay [9] has the same target. As to the kind of experiment: qHTS assay to identify small molecule agonists of the androgen receptor (AR) signaling pathway using the MDA cell line (AID 743040; also: nearly all actives have a fitted effect of over 20% in size). An outline of the steps: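 Cells plated, 5 h at 37C/0% CO2; compound or DMSO pinned; 16 h at 37C; ONE-Glo added; luminescence measured after 30 min at room temperature. Reporter line: MDA-kb2 with MMTV-luciferase responsive to AR and GR.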

For assay [10] the target is unchanged. Nature of the assay: qHTS assay to identify small molecule antagonists of the androgen receptor (AR) signaling pathway using the MDA cell line (AID 743042; also: nearly all actives have a fitted effect of over 55% in size). An outline of the steps:
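Antagonist mode: compounds plus R1881 agonist added to MDA-kb2 AR-luc cells, incubated 16 h at 37C. Luciferase reporter luminescence quantified, with multiplexed CellTiter-Fluor readout for cell viability.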

Androgen receptor (Homo sapiens), sequence (P10275 whole entry, looked up): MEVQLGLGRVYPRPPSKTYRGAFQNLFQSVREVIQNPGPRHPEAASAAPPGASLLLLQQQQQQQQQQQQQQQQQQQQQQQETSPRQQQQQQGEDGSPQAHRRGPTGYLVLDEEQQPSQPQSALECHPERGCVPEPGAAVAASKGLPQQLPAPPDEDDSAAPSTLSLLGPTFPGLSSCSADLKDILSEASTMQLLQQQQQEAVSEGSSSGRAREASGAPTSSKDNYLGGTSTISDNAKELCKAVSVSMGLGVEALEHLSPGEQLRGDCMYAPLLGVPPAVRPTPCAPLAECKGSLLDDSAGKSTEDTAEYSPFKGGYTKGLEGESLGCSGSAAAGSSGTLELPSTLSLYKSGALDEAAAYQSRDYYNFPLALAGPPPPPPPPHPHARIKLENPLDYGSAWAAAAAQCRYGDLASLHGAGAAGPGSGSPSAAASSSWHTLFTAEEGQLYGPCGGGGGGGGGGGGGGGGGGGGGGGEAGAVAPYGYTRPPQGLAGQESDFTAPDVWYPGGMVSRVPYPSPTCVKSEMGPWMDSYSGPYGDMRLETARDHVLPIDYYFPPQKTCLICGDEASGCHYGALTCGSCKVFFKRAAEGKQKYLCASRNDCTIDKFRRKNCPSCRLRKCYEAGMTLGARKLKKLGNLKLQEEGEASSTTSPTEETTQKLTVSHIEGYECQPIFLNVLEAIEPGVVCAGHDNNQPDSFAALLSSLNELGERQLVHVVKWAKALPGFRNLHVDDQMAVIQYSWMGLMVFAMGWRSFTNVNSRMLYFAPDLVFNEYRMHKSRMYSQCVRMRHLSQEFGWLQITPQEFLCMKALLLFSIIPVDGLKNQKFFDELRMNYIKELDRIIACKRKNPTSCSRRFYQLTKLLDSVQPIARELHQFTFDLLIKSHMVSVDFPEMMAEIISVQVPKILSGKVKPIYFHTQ

For the compound `CC(C)(C)OOC(=O)c1ccccc1`, the outcome in assay [1], in [5] and in [6] was inactive. The Potency entry in assay [2], in [3] and in [4] was “inactive” in each case.
With `CCN(CC)c1ccccc1`, the compound was called inactive in assay [1], in assay [5], in assay [8], in [9], in assay [6] and in assay [10]. Besides, the Potency entry in assay [2], in [3], in [4] and in assay [7] was “inactive” in each case.
As to `CCCCCCCCCCCC#N`, the result in [1], in assay [5] and in [6] was inactive. Further, the Potency result in assay [2], in assay [3] and in assay [4] was “inactive” in each case.
For `Cc1[nH]c(=O)n(C(C)(C)C)c(=O)c1Cl`, the outcome in assay [1], in assay [5], in [8], in assay [9], in assay [6] and in [10] was inactive. For the same compound, the Potency entry in assay [2], in assay [3], in assay [4] and in assay [7] was “inactive” in each case.
`COC(=O)c1ccccc1N`: the result in assay [1], in [5] and in [6] was inactive. Further, the Potency result in assay [2], in assay [3] and in [4] was “inactive” in each case.
On to `OC(O)C(Cl)(Cl)Cl`, for which the result in [1], in [5] and in assay [6] was inactive. Besides, the Potency entry in [2], in assay [3] and in assay [4] was “inactive” throughout.
As to `Clc1cccc(Cl)c1Cl`, the call in assay [1], in assay [5] and in [6] was inactive. For the same compound, the Potency entry in assay [2], in assay [3] and in [4] was “inactive” each time.
As to `O=c1[nH]c(=O)[nH]c(=O)[nH]1`, the outcome in [1], in assay [5], in assay [8], in assay [9], in assay [6] and in [10] was inactive. Moreover, the Potency entry in assay [2], in [3], in assay [4] and in [7] was “inactive” each time.
Take `Cc1ccc(N)cc1Cl`: the result in assay [1], in [5] and in assay [6] was inactive. The Potency result in assay [2], in [3] and in assay [4] was “inactive” throughout.
Turning to `COP(N)(=O)SC` (stereo not drawn), the compound was classed as inactive in assay [1], in assay [5] and in assay [6]. The Potency result in [2], in [3] and in assay [4] was “inactive” in each case.
For `O=C1CCCN1`, the call in [1], in assay [5] and in [6] was inactive. The Potency entry in [2], in assay [3] and in assay [4] was “inactive” in each case.
Turning to `O=[N+]([O-])c1ccc(Oc2ccc(Cl)cc2Cl)cc1`, the call in [1], in assay [5] and in assay [6] was inactive. The Potency result was “inactive and 61.1 µM (active)” in assay [2]; “inactive and 61.1 µM (active)” in [3]; 61.1 µM (active) in [4].
`BrCCBr`: the result in assay [1] and in [6] was inactive. Further, the Potency entry in assay [2] and in assay [4] was “inactive” throughout. Moreover, the Potency in [3] was 18.8 µM (active) and inactive.
On to `CCCCN(CC)C(=O)SCCC`, for which the compound was classed as inactive in assay [1], in assay [5], in assay [8], in [9], in [6] and in assay [10]. Also, the Potency result in assay [2], in assay [3] and in assay [7] was “inactive” throughout.
As to `NCC(O)c1ccc(O)cc1` (stereo not drawn), the compound was classed as inactive in assay [1] and in [6]. Besides, the Potency entry in [2], in assay [3] and in assay [4] was “inactive” in each case.
As to `Cn1cc(-c2ccccc2)c(=O)c(-c2cccc(C(F)(F)F)c2)c1`, the compound was classed as inactive in assay [1], in [5] and in assay [6]. For the same compound, the Potency entry in assay [2] and in assay [3] was “inactive” throughout.
In the case of `C=CCO`, the compound was called inactive in [1], in assay [5] and in assay [6]. Besides, the Potency entry in assay [2] and in assay [3] was “inactive” in each case.
Regarding `CC(NC(C)(C)C)C(=O)c1cccc(Cl)c1` (stereo not drawn), the result in assay [1] and in assay [6] was inactive. Moreover, the Potency result in [2] and in assay [4] was “inactive” in each case. The Potency result in assay [3] is “inactive and 23 µM (active)”.
Regarding `Cc1ccccc1O`, the compound was called inactive in [1], in [5] and in assay [6]. In addition, the Potency result in [2] and in assay [3] was “inactive” in each case.
`CCCN(CCC)N=O`: the compound was classed as inactive in [1] and in assay [6]. Also, the Potency result in [2], in assay [3] and in [4] was “inactive” in each case.
In the case of `O=C(O)c1ccccn1`, the compound was called inactive in assay [1], in assay [5] and in assay [6]. Also, the Potency result in assay [2] and in assay [3] was “inactive” each time.
With `[N-]=[N+]=[N-]`, the compound was called inactive in assay [1], in [5], in [8], in [9], in [6] and in [10]. Besides, the Potency result in assay [2], in assay [3] and in [7] was “inactive” each time.
As for `CC(Oc1ccc(Cl)cc1Cl)C(=O)O` (stereo not drawn), the compound was classed as inactive in assay [1], in assay [5] and in assay [6]. The Potency entry in [2], in assay [3] and in [4] was “inactive” throughout.
Take `CN(C)[C@@H]1C(=O)C(C(N)=O)=C(O)[C@@]2(O)C(=O)C3=C(O)c4c(O)cccc4[C@@](C)(O)[C@H]3C[C@@H]12`: the result in [1], in assay [5] and in assay [6] was inactive. Also, the Potency result in assay [2] and in [3] was “inactive” each time.
